Reference: PubChem BioAssay AID1159580 (chemical genetic matrix, 2015)
Among all 5,500 compounds or so, about 2,000 (36%) were called active. Not shown: some 18% with an inconclusive outcome. Cut-off read from the data, not from the text of the source: active = normalized growth mostly below about 0.91 (no sharp cut-off); inconclusive = no clear call, values can overlap the other calls; inactive = mostly above about 0.92. Some of the results follow.

Assay: chemical genetic growth profiling, strain panel (AID 1159580);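 note: tested at 20 µM; growth read once vehicle control cultures reached saturation at 30 °C; 1 = growth at the plate median or of vehicle wells; lower values mean less growth of the strain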
Conditions: growth OD

Measured: normalized growth

C[C@H]1[C@H]2CCC3C4CC=C5C[C@@H](N(C)C)CC[C@]5(C)C4CC[C@@]32CN1C (some centres not stated)
inactive: S. cerevisiae deletion strains, locus YJR075W, strain HOC1, stronger effect = lower value 0.974 | S. cerevisiae deletion strains, locus YKL009W, strain mrt4, stronger effect = lower value 0.985 | S. cerevisiae deletion strains, locus YKL068W, stronger effect = lower value 0.989 | S. cerevisiae deletion strains, locus YKL085W, strain MDH1 (second series), stronger effect = lower value 0.997 | S. cerevisiae deletion strains, locus YKL085W, strain MDH1, stronger effect = lower value 0.997 | S. cerevisiae deletion strains, locus YKL160W, strain elf1, stronger effect = lower value 0.995 | S. cerevisiae deletion strains, locus YKL190W, strain CNB1, stronger effect = lower value 0.98 | S. cerevisiae deletion strains, locus YKR001C, strain vps1, stronger effect = lower value 0.989 | S. cerevisiae deletion strains, locus YKR026C, strain gcn3, stronger effect = lower value 0.99 | S. cerevisiae deletion strains, locus YKR091W, strain srl3, stronger effect = lower value 0.995 | S. cerevisiae deletion strains, locus YLL001W, strain dnm1, stronger effect = lower value 0.98 | S. cerevisiae deletion strains, locus YLL026W, stronger effect = lower value 0.987 | S. cerevisiae deletion strains, locus YLL041C, strain sdh2, stronger effect = lower value 1 | S. cerevisiae deletion strains, locus YLR027C, strain aat2, stronger effect = lower value 0.996 | S. cerevisiae deletion strains, locus YLR039C, strain RIC1, stronger effect = lower value 1.01 | S. cerevisiae deletion strains, locus YLR058C, strain SHM2, stronger effect = lower value 0.98 | S. cerevisiae deletion strains, locus YLR102C, strain apc9, stronger effect = lower value 0.992 | S. cerevisiae deletion strains, locus YLR113W, strain HOG1, stronger effect = lower value 1.02 | S. cerevisiae deletion strains, locus YLR221C, strain rsa3, stronger effect = lower value 0.997 | S. cerevisiae deletion strains, locus YLR258W, strain gsy2, stronger effect = lower value 0.975 | S. cerevisiae deletion strains, locus YLR262C, strain YPT6 (second series), stronger effect = lower value 1 | S. cerevisiae deletion strains, locus YLR262C, strain YPT6, stronger effect = lower value 0.962 | S. cerevisiae deletion strains, locus YLR268W, strain sec22, stronger effect = lower value 1.02 | S. cerevisiae deletion strains, locus YLR320W, strain mms22, stronger effect = lower value 0.955 | S. cerevisiae deletion strains, locus YLR330W, strain CHS5, stronger effect = lower value 0.992 | S. cerevisiae deletion strains, locus YLR342W, strain FKS1 (second series), stronger effect = lower value 0.986 | S. cerevisiae deletion strains, locus YLR342W, strain FKS1, stronger effect = lower value 0.991 | S. cerevisiae deletion strains, locus YLR357W, strain rsc2, stronger effect = lower value 0.955 | S. cerevisiae deletion strains, locus YLR370C, strain arc18, stronger effect = lower value 0.992 | S. cerevisiae deletion strains, locus YLR371W, strain rom2, stronger effect = lower value 0.981 | S. cerevisiae deletion strains, locus YLR384C, strain iki3, stronger effect = lower value 0.983 | S. cerevisiae deletion strains, locus YLR418C, strain cdc73, stronger effect = lower value 0.937 | S. cerevisiae deletion strains, locus YML016C, strain PPZ1, stronger effect = lower value 0.993 | S. cerevisiae deletion strains, locus YML032C, strain rad52, stronger effect = lower value 0.94 | S. cerevisiae deletion strains, locus YML120C, strain ndi1, stronger effect = lower value 1.01 | S. cerevisiae deletion strains, locus YML124C, strain tub3, stronger effect = lower value 0.996 | S. cerevisiae deletion strains, locus YMR058W, strain fet3, stronger effect = lower value 0.993 | S. cerevisiae deletion strains, locus YMR078C, strain ctf18, stronger effect = lower value 0.988 | S. cerevisiae deletion strains, locus YMR125W, strain sto1, stronger effect = lower value 0.947 | S. cerevisiae deletion strains, locus YMR129W, stronger effect = lower value 0.997 | S. cerevisiae deletion strains, locus YMR205C, strain PFK2, stronger effect = lower value 0.935 | S. cerevisiae deletion strains, locus YMR223W, strain ubp8, stronger effect = lower value 0.972 | S. cerevisiae deletion strains, locus YMR231W, strain pep5, stronger effect = lower value 0.994 | S. cerevisiae deletion strains, locus YMR263W, strain SAP30, stronger effect = lower value 0.987 | S. cerevisiae deletion strains, locus YMR307W, strain GAS1, stronger effect = lower value 0.874 | S. cerevisiae deletion strains, locus YNL067W, strain RPL9B, stronger effect = lower value 0.978 | S. cerevisiae deletion strains, locus YNL071W, strain lat1, stronger effect = lower value 0.987 | S. cerevisiae deletion strains, locus YNL128W, strain TEP1, stronger effect = lower value 0.981 | S. cerevisiae deletion strains, locus YNL153C, strain GIM3, stronger effect = lower value 0.982 | S. cerevisiae deletion strains, locus YNL183C, strain NPR1, stronger effect = lower value 0.973 | S. cerevisiae deletion strains, locus YNL209W, strain ssb2, stronger effect = lower value 1 | S. cerevisiae deletion strains, locus YNL233W, strain BNI4, stronger effect = lower value 1 | S. cerevisiae deletion strains, locus YNL248C, strain rpa49, stronger effect = lower value 0.991 | S. cerevisiae deletion strains, locus YNL250W, strain rad50, stronger effect = lower value 0.965 | S. cerevisiae deletion strains, locus YNL271C, strain bni1, stronger effect = lower value 0.988 | S. cerevisiae deletion strains, locus YNL298W, strain CLA4, stronger effect = lower value 0.977 | S. cerevisiae deletion strains, locus YNL307C, strain MCK1, stronger effect = lower value 0.988 | S. cerevisiae deletion strains, locus YNL322C, strain KRE1 (second series), stronger effect = lower value 0.992 | S. cerevisiae deletion strains, locus YNL322C, strain KRE1, stronger effect = lower value 0.994 | S. cerevisiae deletion strains, locus YNR049C, strain mso1, stronger effect = lower value 0.997 | S. cerevisiae deletion strains, locus YNR052C, strain pop2, stronger effect = lower value 0.978 | S. cerevisiae deletion strains, locus YOL006C, strain TOP1, stronger effect = lower value 0.991 | S. cerevisiae deletion strains, locus YOL012C, strain htz1 0.864 | S. cerevisiae deletion strains, locus YOL147C, strain pex11, stronger effect = lower value 0.991 | S. cerevisiae deletion strains, locus YOR001W, strain rrp6, stronger effect = lower value 1.02 | S. cerevisiae deletion strains, locus YOR061W, strain CKA2, stronger effect = lower value 0.96 | S. cerevisiae deletion strains, locus YOR069W, strain VPS5, stronger effect = lower value 1 | S. cerevisiae deletion strains, locus YOR070C, strain gyp1, stronger effect = lower value 0.993 | S. cerevisiae deletion strains, locus YOR080W, strain dia2, stronger effect = lower value 0.978 | S. cerevisiae deletion strains, locus YOR083W, strain WHI5, stronger effect = lower value 1 | S. cerevisiae deletion strains, locus YOR106W, strain vam3, stronger effect = lower value 1 | S. cerevisiae deletion strains, locus YOR136W, strain idh2, stronger effect = lower value 0.991 | S. cerevisiae deletion strains, locus YOR144C, strain elg1, stronger effect = lower value 0.991 | S. cerevisiae deletion strains, locus YOR184W, strain ser1, stronger effect = lower value 0.963 | S. cerevisiae deletion strains, locus YOR231W, strain MKK1, stronger effect = lower value 1.01 | S. cerevisiae deletion strains, locus YOR265W, strain rbl2, stronger effect = lower value 0.991 | S. cerevisiae deletion strains, locus YOR270C, strain vph1, stronger effect = lower value 1 | S. cerevisiae deletion strains, locus YOR290C, strain snf2, stronger effect = lower value 0.96 | S. cerevisiae deletion strains, locus YOR316C, strain cot1, stronger effect = lower value 0.989 | S. cerevisiae deletion strains, locus YPL051W, strain arl3, stronger effect = lower value 1 | S. cerevisiae deletion strains, locus YPL055C, strain LGE1, stronger effect = lower value 0.952 | S. cerevisiae deletion strains, locus YPL078C, strain atp4, stronger effect = lower value 1.01 | S. cerevisiae deletion strains, locus YPL106C, strain sse1, stronger effect = lower value 0.977 | S. cerevisiae deletion strains, locus YPL240C, strain hsp82, stronger effect = lower value 0.993 | S. cerevisiae deletion strains, locus YPL241C, strain CIN2, stronger effect = lower value 0.994 | S. cerevisiae deletion strains, locus YPL256C, strain CLN2, stronger effect = lower value 1.01 | S. cerevisiae deletion strains, locus YPR119W, strain clb2, stronger effect = lower value 1.01 | S. cerevisiae deletion strains, locus YPR141C, strain kar3, stronger effect = lower value 0.98 | S. cerevisiae deletion strains, locus YPR163C, strain tif3, stronger effect = lower value 0.986 | S. cerevisiae deletion strains, locus YPR167C, strain met16, stronger effect = lower value 0.987 | S. cerevisiae deletion strains, strain wtn01, stronger effect = lower value 1.02 | S. cerevisiae strains, strain wild type, stronger effect = lower value 0.981
